Reference: PubChem BioAssay (EPA / NIEHS)
Inconclusive results are not listed. The source holds several records for some structures; these can differ, active in one and inactive in another. The source made the active and inactive calls. The calls were made as follows, unless noted: active = hit-call score of the fitted dose curve at least 0.9, where 1 is the maximum; inactive = score below 0.9.

What was measured:
[1] = ATG_TAL_CIS: Attagene CIS-FACTORIAL HepG2 Assay for human TAL Basal Promoter (AID 2282966); details: HepG2 Attagene cis-factorial TAL promoter reporter; actives raise or lower the signal;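 also: background control endpoint measuring basal TAL promoter reporter mRNA not a specific factor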
Procedure, shortened: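 In this cell-based multiplex, HepG2 liver cells bearing cis-promoter reporter constructs are dosed for 24 hours. Total RNA is reverse-transcribed and amplified, labelled fragments are sized by capillary electrophoresis, and signal changes are fitted bidirectionally versus DMSO.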

[2] = ATG_TGFb_CIS: Attagene CIS-FACTORIAL HepG2 Assay for human Transforming Growth Factor (TGF) (AID 2282967); details: HepG2 Attagene CIS TGFb reporter, mRNA transcription; actives raise or lower the signal
Procedure, shortened: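 Endogenous TGFB1-linked transcription factor activity read as reporter mRNA via RT-PCR and capillary electrophoresis, 24 h after dosing transiently transfected HepG2 cells. Gain or loss of signal fitted relative to DMSO.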

[3] = ATG_VDRE_CIS: Attagene CIS-FACTORIAL HepG2 Assay for human Vitamin D Receptor Element (VDRE) (AID 2282968); details: HepG2 VDRE cis-reporter transcription, actives raise or lower the signal
Procedure, shortened: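 In transiently transfected HepG2 liver cells, gain or loss of reporter mRNA after 24 h exposure is scored relative to DMSO, using fluorescence detection by capillary electrophoresis of RT-PCR products.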

[4] = molecular target: X-box-binding protein 1 (Homo sapiens) (UniProt P17861); test: ATG_Xbp1_CIS: Attagene CIS-FACTORIAL HepG2 Assay for human X-box Binding Protein 1 (XBP1) (AID 2282972); details: HepG2 XBP1 cis-element reporter, Attagene multiplex; actives raise or lower the signal
X-box-binding protein 1 (Homo sapiens), sequence (P17861 whole entry, looked up): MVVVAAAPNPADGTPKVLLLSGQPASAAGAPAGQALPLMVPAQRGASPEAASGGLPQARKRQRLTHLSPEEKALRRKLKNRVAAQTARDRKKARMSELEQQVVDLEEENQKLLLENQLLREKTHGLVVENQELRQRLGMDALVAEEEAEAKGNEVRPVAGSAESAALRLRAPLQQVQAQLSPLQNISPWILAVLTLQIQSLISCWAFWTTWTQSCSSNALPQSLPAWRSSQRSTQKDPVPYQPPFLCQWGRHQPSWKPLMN
Procedure, shortened: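 HepG2, transient MRTU transfection (cis-promoter driven), 24 h compound exposure. Total RNA → oligo(dT) RT → PCR → 6-FAM labeling → HpaI cut → CE. Bidirectional fit vs DMSO.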

[5] = ATG_M_19_TRANS: Attagene TRANS-FACTORIAL HepG2 Assay for M19 Transcription Factor (Internal Marker) (AID 2282974; active = hit-call score of the fitted dose curve at least 0.9, where 1 is the maximum); details: HepG2 Attagene TRANS-FACTORIAL M19 internal marker reporter
Procedure, shortened: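 Cells: human HepG2, transiently transfected with multiplexed reporter transcription units. Exposure: 24 h. Detection: RT-PCR of reporter mRNA with capillary electrophoresis. Analysis: gain-of-signal vs DMSO.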

[6] = ATG_GAL4_TRANS: Attagene TRANS-FACTORIAL HepG2 Assay for GAL4 (Internal Marker) (AID 2282976; active = hit-call score of the fitted dose curve at least 0.9, where 1 is the maximum); details: HepG2 Attagene TRANS GAL4 internal marker reporter
Procedure, shortened: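 RT-PCR/capillary electrophoresis readout of reporter mRNA. HepG2, transient MRTU transfection (GAL4-UAS reporters), 24 h compound exposure. Background-control endpoint, positive direction vs DMSO baseline.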

[7] = molecular target: Hepatocyte nuclear factor 4-alpha (Homo sapiens) (UniProt P41235); test: ATG_HNF4a_TRANS: Attagene TRANS-FACTORIAL HepG2 Assay for human Hepatocyte Nuclear Factor 4 alpha (HNF4a) (AID 2282982; active = hit-call score of the fitted dose curve at least 0.9, where 1 is the maximum); details: HepG2 HNF4a transactivation reporter, mRNA readout
Hepatocyte nuclear factor 4-alpha (Homo sapiens), sequence (P41235 whole entry, looked up): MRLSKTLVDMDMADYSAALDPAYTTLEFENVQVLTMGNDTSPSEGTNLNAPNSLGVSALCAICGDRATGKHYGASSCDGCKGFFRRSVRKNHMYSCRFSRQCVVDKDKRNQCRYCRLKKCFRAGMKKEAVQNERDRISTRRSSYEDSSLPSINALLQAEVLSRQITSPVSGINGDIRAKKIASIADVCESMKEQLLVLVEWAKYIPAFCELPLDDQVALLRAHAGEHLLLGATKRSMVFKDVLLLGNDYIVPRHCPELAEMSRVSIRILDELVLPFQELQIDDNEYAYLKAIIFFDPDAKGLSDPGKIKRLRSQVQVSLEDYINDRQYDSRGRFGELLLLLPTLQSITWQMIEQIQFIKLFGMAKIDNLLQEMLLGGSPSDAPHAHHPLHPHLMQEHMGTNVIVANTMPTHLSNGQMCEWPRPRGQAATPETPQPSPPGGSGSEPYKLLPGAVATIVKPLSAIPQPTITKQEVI
Procedure, shortened: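 Transfected HepG2 reporter cells are dosed for 24 h; reporter RNA is reverse-transcribed, amplified, fluorescently labelled and HpaI-digested before CE sizing. Positive-direction fit against DMSO.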

[8] = molecular target: Transcriptional activator Myb (Homo sapiens) (UniProt P10242); test: ATG_Myb_CIS: Attagene CIS-FACTORIAL HepG2 Assay for human Myeloblastosis (Myb) Proto-Oncogene Transcription Factor (AID 2282986); details: HepG2 Attagene CIS-FACTORIAL Myb reporter transcription; actives raise or lower the signal
Transcriptional activator Myb (Homo sapiens), sequence (P10242 whole entry, looked up): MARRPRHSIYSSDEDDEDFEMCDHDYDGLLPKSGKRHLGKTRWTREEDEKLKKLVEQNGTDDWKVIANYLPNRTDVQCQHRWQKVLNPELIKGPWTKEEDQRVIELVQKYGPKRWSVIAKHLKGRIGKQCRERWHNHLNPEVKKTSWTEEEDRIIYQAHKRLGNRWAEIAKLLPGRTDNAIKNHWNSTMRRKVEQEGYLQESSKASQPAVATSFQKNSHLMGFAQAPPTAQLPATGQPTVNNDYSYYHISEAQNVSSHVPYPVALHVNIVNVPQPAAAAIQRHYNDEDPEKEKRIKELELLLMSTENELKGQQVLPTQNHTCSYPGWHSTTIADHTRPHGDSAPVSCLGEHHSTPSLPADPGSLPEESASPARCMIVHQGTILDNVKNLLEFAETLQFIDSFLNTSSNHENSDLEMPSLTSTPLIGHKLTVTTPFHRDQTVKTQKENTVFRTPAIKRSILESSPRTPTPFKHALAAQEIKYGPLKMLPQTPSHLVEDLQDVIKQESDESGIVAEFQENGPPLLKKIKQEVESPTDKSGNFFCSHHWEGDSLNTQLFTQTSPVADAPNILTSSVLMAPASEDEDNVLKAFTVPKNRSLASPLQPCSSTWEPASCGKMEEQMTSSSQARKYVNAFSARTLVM
Procedure, shortened: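 Steps: transfect HepG2 with cis-regulated reporter units; dose with chemical for 24 h; isolate RNA, reverse-transcribe, PCR-amplify and FAM-label reporter sequences; digest with HpaI; resolve by capillary electrophoresis. Activity fitted in both directions relative to DMSO.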

[9] = molecular target: Nuclear respiratory factor 1 (Homo sapiens) (UniProt Q16656); test: ATG_NRF1_CIS: Attagene CIS-FACTORIAL HepG2 Assay for human Nuclear Respiratory Factor 1 (NRF1) Orphan Gene (AID 2282987); details: HepG2 NRF1 cis-element reporter, Attagene multiplex; actives raise or lower the signal
Nuclear respiratory factor 1 (Homo sapiens), sequence (Q16656 whole entry, looked up, the tested form may be a part): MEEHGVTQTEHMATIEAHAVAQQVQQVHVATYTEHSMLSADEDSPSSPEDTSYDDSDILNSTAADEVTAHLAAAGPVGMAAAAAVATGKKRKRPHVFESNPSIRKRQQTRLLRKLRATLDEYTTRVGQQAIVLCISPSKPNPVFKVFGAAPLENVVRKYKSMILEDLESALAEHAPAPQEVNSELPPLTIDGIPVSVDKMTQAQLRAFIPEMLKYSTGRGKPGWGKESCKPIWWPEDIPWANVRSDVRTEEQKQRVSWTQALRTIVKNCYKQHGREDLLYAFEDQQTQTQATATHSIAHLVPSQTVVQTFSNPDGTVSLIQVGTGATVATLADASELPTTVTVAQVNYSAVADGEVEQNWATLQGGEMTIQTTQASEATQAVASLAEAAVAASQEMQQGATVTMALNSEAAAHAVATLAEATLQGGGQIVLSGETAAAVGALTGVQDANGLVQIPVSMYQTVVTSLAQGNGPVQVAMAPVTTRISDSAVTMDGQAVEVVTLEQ
Procedure, shortened: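 Fluorescence intensity of labelled reporter cDNA fragments, resolved by capillary electrophoresis, served as readout for NRF1 cis-element activity. Transiently transfected HepG2 cells were dosed for 24 hours; activity in either direction was fitted against DMSO negative control.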

[10] = molecular target: Estrogen receptor (Homo sapiens) (UniProt P03372); test: ATG_ERa_TRANS: Attagene TRANS-FACTORIAL HepG2 Assay for human Estrogen Receptor alpha (ERa) (AID 2282970; active = hit-call score of the fitted dose curve at least 0.9, where 1 is the maximum); details: HepG2 Attagene TRANS ERa GAL4 reporter, mRNA
Estrogen receptor (Homo sapiens), sequence (P03372 whole entry, looked up, the tested form may be a part): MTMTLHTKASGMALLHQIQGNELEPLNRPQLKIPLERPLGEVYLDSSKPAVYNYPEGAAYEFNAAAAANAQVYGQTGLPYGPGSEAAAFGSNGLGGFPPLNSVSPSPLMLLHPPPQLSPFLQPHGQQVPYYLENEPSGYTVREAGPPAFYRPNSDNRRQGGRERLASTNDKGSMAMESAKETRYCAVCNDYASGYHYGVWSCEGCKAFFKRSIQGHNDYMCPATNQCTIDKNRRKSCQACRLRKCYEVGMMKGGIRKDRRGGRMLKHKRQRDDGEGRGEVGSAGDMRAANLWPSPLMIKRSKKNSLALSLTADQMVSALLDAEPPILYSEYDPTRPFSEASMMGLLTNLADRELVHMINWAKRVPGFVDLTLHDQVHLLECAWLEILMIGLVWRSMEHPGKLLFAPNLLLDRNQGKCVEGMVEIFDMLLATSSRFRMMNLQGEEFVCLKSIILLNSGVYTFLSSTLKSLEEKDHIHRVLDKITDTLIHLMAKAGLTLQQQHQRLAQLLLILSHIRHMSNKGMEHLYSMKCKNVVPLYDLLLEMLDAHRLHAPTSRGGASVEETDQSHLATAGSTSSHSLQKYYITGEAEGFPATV
Procedure, shortened: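 After 24 h of compound treatment, RNA from HepG2 cells bearing transfected GAL4-UAS reporter constructs is converted to cDNA, amplified and fluorescently labelled. Capillary electrophoresis resolves the ERa-linked reporter; DMSO serves as negative control.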

[11] = molecular target: Nuclear receptor subfamily 4 group A member 2 (Homo sapiens) (UniProt P43354); test: ATG_NURR1_TRANS: Attagene TRANS-FACTORIAL HepG2 Assay for human Nuclear Receptor Related Protein 1 (NURR1) (AID 2282985; active = hit-call score of the fitted dose curve at least 0.9, where 1 is the maximum); details: HepG2 Attagene TRANS reporter, mRNA readout
Procedure, shortened: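 Cells: HepG2, transiently transfected. Exposure: 24 h. Detection: fluorescence of labelled RT-PCR products separated by capillary electrophoresis; upward fit versus DMSO.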

[12] = molecular target: Oxysterols receptor LXR-alpha (Homo sapiens) (UniProt Q13133); test: ATG_LXRa_TRANS: Attagene TRANS-FACTORIAL HepG2 Assay for human Liver X Receptor alpha (LXRa) (AID 2282980; active = hit-call score of the fitted dose curve at least 0.9, where 1 is the maximum); details: HepG2 Attagene TRANS reporter, LXRa transactivation
Oxysterols receptor LXR-alpha (Homo sapiens), sequence (Q13133 whole entry, looked up, the tested form may be a part): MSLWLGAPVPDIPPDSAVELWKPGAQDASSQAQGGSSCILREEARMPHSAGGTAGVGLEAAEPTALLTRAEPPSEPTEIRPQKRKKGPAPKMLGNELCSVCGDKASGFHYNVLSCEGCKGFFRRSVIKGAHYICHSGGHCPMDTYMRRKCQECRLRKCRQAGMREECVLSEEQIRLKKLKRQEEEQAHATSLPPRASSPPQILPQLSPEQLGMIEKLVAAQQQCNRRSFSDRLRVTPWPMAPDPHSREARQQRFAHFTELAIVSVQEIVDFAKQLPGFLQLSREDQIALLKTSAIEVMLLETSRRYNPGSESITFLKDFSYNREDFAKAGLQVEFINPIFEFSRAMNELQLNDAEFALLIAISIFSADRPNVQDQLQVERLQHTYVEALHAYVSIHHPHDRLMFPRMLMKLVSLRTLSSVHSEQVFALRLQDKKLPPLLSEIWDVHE
Procedure, shortened: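 Read-out: reporter transcript levels by RT-PCR plus capillary electrophoresis, fluorescence intensity. Transiently transfected HepG2, exogenous NR-GAL4 chimera, GAL4-UAS reporters; 24 h compound exposure. Activity = increase over DMSO negative control.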

[13] = molecular target: Oxysterols receptor LXR-beta (Homo sapiens) (UniProt P55055); test: ATG_LXRb_TRANS: Attagene TRANS-FACTORIAL HepG2 Assay for human Liver X Receptor beta (LXRb) (AID 2282981; active = hit-call score of the fitted dose curve at least 0.9, where 1 is the maximum); details: HepG2 Attagene TRANS GAL4-LXRb reporter, mRNA
Procedure, shortened: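 Cells: HepG2, transiently transfected with GAL4-UAS reporter units plus LXRb-Gal4 fusion. Treatment: 24 h. Detection: reporter mRNA by RT-PCR, 6-FAM labelling, HpaI digestion, capillary electrophoresis.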

[14] = ATG_M_06_TRANS: Attagene TRANS-FACTORIAL HepG2 Assay for M06 Transcription Factor (Internal Marker) (AID 2282983; active = hit-call score of the fitted dose curve at least 0.9, where 1 is the maximum); details: HepG2 Attagene TRANS M06 internal marker reporter
Procedure, shortened: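 After a 24 h chemical treatment of transfected HepG2, RNA underwent DNase I treatment, reverse transcription and reporter-specific PCR; labelled, HpaI-digested products were sized by capillary electrophoresis. Signal increase relative to DMSO defined activity.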

[15] = molecular target: Estrogen-related receptor gamma (Homo sapiens) (UniProt P62508); test: ATG_ERRg_TRANS: Attagene TRANS-FACTORIAL HepG2 Assay for human Estrogen-Related Receptor gamma (ERRg) (AID 2282977; active = hit-call score of the fitted dose curve at least 0.9, where 1 is the maximum;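 also: hits increase reporter signal over DMSO so potencies reflect activators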); details: HepG2 Attagene TRANS reporter, ERRg transactivation
Estrogen-related receptor gamma (Homo sapiens), sequence (P62508 whole entry, looked up, the tested form may be a part): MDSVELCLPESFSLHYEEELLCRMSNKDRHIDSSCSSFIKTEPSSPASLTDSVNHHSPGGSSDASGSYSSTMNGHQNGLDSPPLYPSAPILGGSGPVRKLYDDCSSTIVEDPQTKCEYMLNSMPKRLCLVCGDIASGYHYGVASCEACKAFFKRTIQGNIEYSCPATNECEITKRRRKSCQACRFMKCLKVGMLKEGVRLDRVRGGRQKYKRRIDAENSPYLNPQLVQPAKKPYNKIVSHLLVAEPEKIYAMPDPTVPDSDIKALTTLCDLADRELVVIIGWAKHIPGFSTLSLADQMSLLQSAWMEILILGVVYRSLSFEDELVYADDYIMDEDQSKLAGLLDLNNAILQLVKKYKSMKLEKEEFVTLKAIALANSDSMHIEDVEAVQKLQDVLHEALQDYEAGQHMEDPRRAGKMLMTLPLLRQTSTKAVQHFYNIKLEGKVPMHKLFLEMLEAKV
Procedure, shortened: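 Transient HepG2 transfectants, 24 h compound exposure, GAL4-UAS reporter mRNA by RT-PCR/6-FAM labelling/capillary electrophoresis; positive direction vs DMSO.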

[16] = molecular target: Glucocorticoid receptor (Homo sapiens) (UniProt P04150); test: ATG_GR_TRANS: Attagene TRANS-FACTORIAL HepG2 Assay for human Glucocorticoid Receptor (GR) (AID 2282978; active = hit-call score of the fitted dose curve at least 0.9, where 1 is the maximum;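 also: activators score as hits since higher reporter transcript over DMSO is fitted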); details: HepG2 Attagene TRANS GR reporter, mRNA transcription
Glucocorticoid receptor (Homo sapiens), sequence (P04150 whole entry, looked up, the tested form may be a part): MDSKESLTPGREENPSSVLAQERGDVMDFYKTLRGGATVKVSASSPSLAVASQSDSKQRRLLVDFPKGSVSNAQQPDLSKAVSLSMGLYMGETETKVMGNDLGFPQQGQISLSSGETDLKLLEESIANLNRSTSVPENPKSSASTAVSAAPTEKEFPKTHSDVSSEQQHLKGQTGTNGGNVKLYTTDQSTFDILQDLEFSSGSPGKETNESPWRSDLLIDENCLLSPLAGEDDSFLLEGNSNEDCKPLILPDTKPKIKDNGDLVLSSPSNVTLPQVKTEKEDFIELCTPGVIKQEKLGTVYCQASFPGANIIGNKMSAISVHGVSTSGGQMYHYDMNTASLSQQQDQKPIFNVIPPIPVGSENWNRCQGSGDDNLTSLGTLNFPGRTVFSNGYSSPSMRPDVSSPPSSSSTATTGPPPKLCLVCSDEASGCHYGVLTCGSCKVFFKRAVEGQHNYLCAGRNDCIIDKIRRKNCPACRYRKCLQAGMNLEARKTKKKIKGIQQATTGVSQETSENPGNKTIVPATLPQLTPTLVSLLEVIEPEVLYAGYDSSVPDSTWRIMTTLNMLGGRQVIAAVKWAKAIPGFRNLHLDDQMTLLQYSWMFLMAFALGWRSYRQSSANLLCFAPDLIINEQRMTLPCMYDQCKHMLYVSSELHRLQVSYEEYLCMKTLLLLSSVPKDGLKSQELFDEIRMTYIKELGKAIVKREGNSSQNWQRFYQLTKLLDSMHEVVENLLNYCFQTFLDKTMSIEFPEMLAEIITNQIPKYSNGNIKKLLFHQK
Procedure, shortened: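 In this trans-factorial format, exogenous NR-GAL4 chimeric proteins in transfected HepG2 cells regulate GAL4-UAS reporter transcription. After 24 h treatment, reporter mRNA induction relative to DMSO is read by RT-PCR and capillary electrophoresis.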

[17] = molecular target: Bile acid receptor (Homo sapiens) (UniProt Q96RI1); test: ATG_FXR_TRANS: Attagene TRANS-FACTORIAL HepG2 Assay for Farnesoid X Receptor (FXR) (AID 2282979; active = hit-call score of the fitted dose curve at least 0.9, where 1 is the maximum;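 also: hits raise reporter mRNA above DMSO so AC50 marks FXR activation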); details: HepG2 Attagene TRANS FXR-GAL4 reporter transcription
Bile acid receptor (Homo sapiens), sequence (Q96RI1 whole entry, looked up, the tested form may be a part): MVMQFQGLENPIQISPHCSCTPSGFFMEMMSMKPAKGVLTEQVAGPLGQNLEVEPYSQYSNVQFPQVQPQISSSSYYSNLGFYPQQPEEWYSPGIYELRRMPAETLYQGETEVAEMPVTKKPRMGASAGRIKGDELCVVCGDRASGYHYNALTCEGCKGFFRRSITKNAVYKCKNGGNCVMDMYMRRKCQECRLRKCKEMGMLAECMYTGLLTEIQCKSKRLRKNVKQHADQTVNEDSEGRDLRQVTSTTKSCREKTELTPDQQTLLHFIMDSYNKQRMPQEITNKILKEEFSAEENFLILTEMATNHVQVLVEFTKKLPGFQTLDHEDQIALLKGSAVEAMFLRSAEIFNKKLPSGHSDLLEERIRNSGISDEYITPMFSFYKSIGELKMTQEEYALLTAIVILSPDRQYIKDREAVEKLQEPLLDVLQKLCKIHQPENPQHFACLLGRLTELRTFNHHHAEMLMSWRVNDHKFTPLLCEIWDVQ
Procedure, shortened: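 Read-out: fluorescent reporter transcripts quantified by capillary electrophoresis after RT-PCR of total RNA. Source cells were HepG2 transiently carrying chimeric NR-GAL4 plus GAL4-UAS reporter units, dosed 24 h. Activity fitted upward relative to DMSO baseline.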

[18] = molecular target: Steroid hormone receptor ERR1 (Homo sapiens) (UniProt P11474); test: ATG_ERRa_TRANS: Attagene TRANS-FACTORIAL HepG2 Assay for human Estrogen-Related Receptor alpha (ERRa) (AID 2282971; active = hit-call score of the fitted dose curve at least 0.9, where 1 is the maximum); details: HepG2 Attagene TRANS reporter, ERRa transactivation
Procedure, shortened: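 Transfected HepG2, 24 h dosing, ERRa-Gal4 chimera driving GAL4-UAS reporter. Readout: reporter mRNA via RT-PCR plus capillary electrophoresis (fluorescence). Positive direction vs DMSO control.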

[19] = molecular target: Nuclear receptor subfamily 1 group I member 3 (Homo sapiens) (UniProt Q14994); test: ATG_CAR_TRANS: Attagene TRANS-FACTORIAL HepG2 Assay for human Constitutive Androstane Receptor (CAR) (AID 2282969; active = hit-call score of the fitted dose curve at least 0.9, where 1 is the maximum;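 also: activators raise reporter mRNA above DMSO so AC50 marks induction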); details: HepG2 Attagene TRANS-FACTORIAL CAR reporter
Nuclear receptor subfamily 1 group I member 3 (Homo sapiens), sequence (Q14994 whole entry, looked up, the tested form may be a part): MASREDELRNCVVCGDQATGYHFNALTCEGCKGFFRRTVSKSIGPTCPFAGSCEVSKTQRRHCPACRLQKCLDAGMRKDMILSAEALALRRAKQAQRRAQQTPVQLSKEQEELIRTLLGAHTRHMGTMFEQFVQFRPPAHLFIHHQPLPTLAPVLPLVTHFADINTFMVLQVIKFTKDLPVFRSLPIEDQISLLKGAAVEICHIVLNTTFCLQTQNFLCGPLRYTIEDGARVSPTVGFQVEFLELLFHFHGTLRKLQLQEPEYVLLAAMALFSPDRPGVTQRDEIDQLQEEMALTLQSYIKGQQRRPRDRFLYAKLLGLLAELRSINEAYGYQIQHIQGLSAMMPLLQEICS
Procedure, shortened: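 Readout is reporter mRNA induction, quantified by fluorescent primer extension and capillary electrophoresis after RT-PCR. Cells were HepG2 transiently carrying chimeric NR-Gal4 constructs with GAL4-UAS reporters, treated for 24 h; activity scored upward from DMSO.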

Measured: AC50

Cc1occc(=O)c1O
inactive: [1] | [2] | [3] | [4] | [5] | [6] | [7] | [8] | [9]

CCC(C)N(C)C(=O)c1cc2ccccc2c(-c2ccccc2Cl)n1 (configuration not stated)
active: [3] 1.54 µM | [9] 63 µM
inactive: [1] | [2] | [10] | [4] | [5] | [11] | [8]

N[C@@H](Cc1c[nH]c2ccccc12)C(=O)O
inactive: [1] | [2] | [3] | [4] | [5] | [6] | [12] | [13] | [8] | [9]

O=C(O)c1[nH]n(-c2ccc(S(=O)(=O)O)cc2)c(=O)c1N=Nc1ccc(S(=O)(=O)O)cc1
inactive: [1] | [2] | [3] | [10] | [4] | [6] | [14] | [8] | [9]

O=[Si]=O
not listed: [16] | [17] | [18] | [19]
inactive: all other assays above

CCc1cc(C2=C(C(=O)O)N(c3ccccc3C(F)(F)F)S(=O)(=O)c3ccccc32)cc2c1OCO2
inactive: [1] | [2] | [4] | [6] | [16] | [14] | [8] | [9]
active: [3] 11.8 µM

CCc1nc(N)nc(N)c1-c1ccc(Cl)cc1
active: [3] 100 µM | [4] 147 µM | [9] 48.8 µM
inactive: [1] | [2] | [10] | [16] | [17] | [14] | [8]

COc1ccc(C(=O)Nc2nc3ccccc3c(NCc3ccccc3)c2C#N)cc1
not listed: [3] | [6] | [14] | [16] | [17] | [19]
inactive: all other assays above

CCOCCOCCO
inactive: [1] | [2] | [18] | [4] | [5] | [6] | [15] | [16] | [8] | [9]

O=C(O)c1cccnc1
inactive: [1] | [2] | [19] | [4] | [5] | [6] | [17] | [14] | [11] | [8] | [9]
active: [4] 25.2 µM

C/C=C/c1ccc(OC)cc1
inactive: [1] | [2] | [4] | [5] | [7] | [8] | [9]

CCCCCCC(CCCCCCCCCCC(=O)OCC(COC(C)=O)OC(C)=O)OC(C)=O (configuration not stated)
inactive: [1] | [2] | [3] | [4] | [16] | [17] | [14] | [8] | [9]
